Experimental data as given in PubChem BioAssay (EPA / NIEHS).
“And” between values parts separate entries of the source, which are not always exact repeats. Equal entries are not always repeated. Inconclusive results are not listed. The source made the active and inactive calls. Rule for the calls, unless noted: active = hit-call score of the fitted dose curve at least 0.9, where 1 is the maximum; inactive = score below 0.9.

What was measured:
[1] = CCTE_Deisenroth_5AR_NBTE_donor: CCTE's 5alpha-reductase NanoBRET Target Engagement Assay […], Deisenroth Lab (AID 2284319); conditions: actives raise or lower the signal
Outline: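 HEK293T cells were reverse transfected with an SRD5A2-NanoLuc vector for 20 h, exposed to test chemical (8 points, 10 nM - 29.9 uM) for 3 h, then testosterone tracer for 2 h more. Donor luminescence (460 nm) was read; bidirectional fit versus DMSO.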

[2] = CCTE_Deisenroth_5AR_NBTE_acceptor: CCTE's 5alpha-reductase NanoBRET Target Engagement Assay - Autofluorescence Screen, Deisenroth Lab (AID 2284321); conditions: actives raise or lower the signal;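 note: compound fluorescence in the acceptor channel under 460 nm excitation flags autofluorescence artifacts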
Outline: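 Acceptor fluorescence intensity was read as an artifact-detection endpoint. Test chemicals at an assumed nominal 100 uM were excited at 460 nm across three independent runs. Activity was fitted bidirectionally against DMSO.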

SRD5A2 (gene 6716) = experiment: CCTE_Deisenroth_5AR_NBTE_ratio: CCTE's 5alpha-reductase NanoBRET Target Engagement Assay - Ratio, Deisenroth Lab (AID 2284322); conditions: actives raise or lower the signal
Outline: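 HEK293T transiently expressing SRD5A2-NanoLuc; cells exposed to chemical (8-point, 10 nM - 29.9 uM) for 5 h total, testosterone tracer added for final 2 h. NanoBRET acceptor/donor ratio (650/460 nm), bidirectional fit vs DMSO.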

[3] = system: Brachyury (BRA) Protein Expression, Deisenroth Lab, TBXT (gene 6862); experiment: CCTE_Deisenroth_DEVTOX-GLR_legacy_Bra: (Legacy) CCTE's DevTox GLR-Endo Assay Evaluation of Brachyury (BRA) Protein Expression, Deisenroth Lab (AID 2284329)
Outline: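 RUES2-GLR human pluripotent cells are differentiated for 48 h and receive two chemical exposures 24 h apart, at 10 concentrations from 1 nM to 200 uM. Cells are fixed, nuclei stained and imaged. Bra+ cells are those with mean Bra intensity over 5x BMAD above the pluripotent control median, expressed as a percentage of cell count, after subtracting the 0.2% DMSO control median.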

[4] = CCTE_Deisenroth_DEVTOX-GLR_legacy_CellCount: (Legacy) Viability Assessment in CCTE's DevTox GLR-Endo Assay, Deisenroth Lab (AID 2284331); conditions: actives raise or lower the signal
Outline: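 RUES2-GLR human pluripotent cells were seeded 24 h, then differentiated 48 h with two compound doses at 24 h intervals (10-point, 1 nM - 200 uM). Fixed nuclei were imaged and counted; bidirectional fitting versus 0.2% DMSO.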

[5] = system: SRY-box transcription factor 17 (SOX17) Protein Expression, Deisenroth Lab, SOX17 (gene 64321); experiment: CCTE_Deisenroth_DEVTOX-GLR_legacy_Sox17: (Legacy) CCTE's DevTox GLR-Endo Assay Evaluation of SRY-box transcription factor 17 (SOX17) Protein Expression, Deisenroth Lab (AID 2284341); conditions: actives raise or lower the signal
Outline: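 Percent SOX17-positive cells, scored by high-content imaging as mean intensity exceeding pluripotent-control median by 5x BMAD, divided by cell count. Human RUES2-GLR endoderm differentiation, 48 h, two exposures 24 h apart, 1 nM–200 uM; DMSO-referenced bidirectional fitting.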

SERPINA7 (gene 6906) = experiment: CCTE_GLTED_hTBG: CCTE's human Thyroxine-binding Globulin (TBG) Inhibition Assay, Great Lakes Toxicology and Ecology Division (GLTED) Lab (AID 2284343; active = hit-call score of the fitted dose curve at least 0.9, where 1 is the maximum;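 note: active chemicals lower fluorescence versus DMSO baseline by displacing probe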)
Outline: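 Human TBG incubated 2 h with test chemical; displacement of ANSA probe read by fluorescence, 380 nm excitation/475 nm emission. Loss of signal relative to DMSO.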

[6] = system: SRY-box transcription factor 2 (SOX2) Protein Expression, Deisenroth Lab, SOX2 (gene 6657); experiment: CCTE_Deisenroth_DEVTOX-GLR_legacy_Sox2: (Legacy) CCTE's DevTox GLR-Endo Assay Evaluation of SRY-box transcription factor 2 (SOX2) Protein Expression, Deisenroth Lab (AID 2284346)
Outline: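 RUES2-GLR human pluripotent cells were differentiated for 48 h with two chemical doses 24 h apart, over 1 nM-200 uM. Sox2+ cells were those above 5x BMAD of the endoderm-control median; percent Sox2+ minus the 0.2% DMSO median was used, from n=4 replicates.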

[7] = VALA_TUBHUV_Antagonist_TubuleLength: VALA Sciences human Umbilical Vein Endothelial Tubule Formation (TUBHUV) Antagonism Assay (AID 2284325; active = hit-call score of the fitted dose curve at least 0.9, where 1 is the maximum)
Outline: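 HUVEC–HDF co-culture (1:3) pre-grown 3 days with 10 ng/ml VEGF, then 3 days with compound plus VEGF. Fixed, nuclear and CD31 stained; total tubule length by imaging versus 0.1% DMSO; suramin 100 uM positive control.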

[8] = VALA_MIGHUV1_ScratchOnly_CellCount: Viability Assessment in the VALA Sciences human Umbilical Vein Endothelial Cell Migration (MIGHUV) Assay, Scratch Wound Inhibited Recovery (AID 2284327; active = hit-call score of the fitted dose curve at least 0.9, where 1 is the maximum)
Outline: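 HUVEC scratched after 24 h culture, chemical added within 30 min at 6 concentrations in triplicate (0.1% DMSO vehicle). After 24 h recovery, fixed cells were counted by Hoechst nuclear imaging in the wound area.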

[9] = VALA_MIGHUV1_ScratchOnly_WoundArea: VALA Sciences human Umbilical Vein Endothelial Cell Migration (MIGHUV) Assay, Area of Scratch Wound Inhibited Recovery (AID 2284336; active = hit-call score of the fitted dose curve at least 0.9, where 1 is the maximum)
Outline: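 HUVEC monolayers (9000 cells/well) were scratched after 24 h, dosed within 30 min (six concentrations, triplicate, 0.1% DMSO), allowed 24 h recovery, then fixed. Hoechst-stained nuclei in the wound imaged; cytochalasin D as reference.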

[10] = VALA_TUBHUV_Agonist_TubuleLength: VALA Sciences human Umbilical Vein Endothelial Tubule Formation (TUBHUV) Agonism Assay (AID 2284337; active = hit-call score of the fitted dose curve at least 0.9, where 1 is the maximum)
Outline: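 HUVEC co-cultured with fibroblasts (1:3) 3 days in 10 ng/ml VEGF, then 3 days with compound plus VEGF; 0.1 % DMSO neutral control. Fixed, nuclear and CD31 stained; tubule length by fluorescence imaging.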

[11] = VALA_TUBIPS_Agonist_CellCount: Viability Assessment in the VALA Sciences human iPS-derived Endothelial Tubule Formation (TUBIPS) Agonism Assay (AID 2284338; active = hit-call score of the fitted dose curve at least 0.9, where 1 is the maximum)
[12] = system: SRY-box transcription factor 2 (SOX2) Protein Expression, Deisenroth Lab, SOX2 (gene 6657); experiment: CCTE_Deisenroth_DEVTOX-GLR_Endo_SOX2: CCTE's DevTox GLR-Endo Assay Evaluation of SRY-box transcription factor 2 (SOX2) Protein Expression, Deisenroth Lab (AID 2284412; active = hit-call score of the fitted dose curve at least 0.9, where 1 is the maximum)
Outline: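 RUES2-GLR human pluripotent cells were seeded 24 h, then differentiated 48 h with two chemical exposures 24 h apart. Cells were fixed, nuclei stained and imaged by high-content microscopy. Endpoint is %SOX2+ cells over cell count, minus 0.2% DMSO control; 10-point series 1 nM–200 uM.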

[13] = CCTE_Mundy_HCI_iCellGluta_NOG_NeuriteLength: CCTE's Neurite Outgrowth Assay in iCellGluta cells for Neurite Length, Mundy Lab (AID 2284318; active = hit-call score of the fitted dose curve at least 0.9, where 1 is the maximum)
Outline: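 Automated high-content imaging of betaIII-tubulin (Alexa Fluor-488) and Hoechst-stained cells gave neurite length, normalized to the DMSO baseline.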

[14] = IUF_NPC1_cytotoxicity_72hr: Cytotoxicity Assessment at 72 hours in the Leibniz Research Institute for Environmental Medicine (IUF) Neural Progenitor Cell Proliferation Assay (NPC1) (AID 2284332; active = hit-call score of the fitted dose curve at least 0.9, where 1 is the maximum;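 note: rising LDH signal means more cytotoxicity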)
Outline: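 Human fetal neural progenitor spheres (0.3 mm) in EGF/FGF proliferation medium, 37C, exposed 72 h without renewal. LDH release in supernatant read by resorufin fluorescence; gain of signal scored relative to dynamic range.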

[15] = VALA_TUBIPS_Antagonist_CellCount: Viability Assessment in the VALA Sciences human iPS-derived Endothelial Tubule Formation (TUBIPS) Antagonism Assay (AID 2284335; active = hit-call score of the fitted dose curve at least 0.9, where 1 is the maximum)
[16] = CCTE_Mundy_HCI_iCellGluta_NOG_NeuronCount: CCTE's Neurite Outgrowth Assay in iCellGluta cells for Neuron Count, Mundy Lab (AID 2284340; active = hit-call score of the fitted dose curve at least 0.9, where 1 is the maximum;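 note: cells fixed about 48 h after compound addition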)
Outline: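 Neuron count read by automated high-content imaging of Hoechst 33342 and betaIII-tubulin/Alexa Fluor-488 labelling in human iPSC glutamatergic neurons. Activity fitted relative to DMSO.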

[17] = CCTE_Mundy_HCI_iCellGluta_NOG_NeuriteCount: CCTE's Neurite Outgrowth Assay in iCellGluta cells for Neurite Count, Mundy Lab (AID 2284342; active = hit-call score of the fitted dose curve at least 0.9, where 1 is the maximum;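 note: chemical exposure about 48 hours starting 2 hours after plating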)
[18] = TAMU_PeakParms_SingleDonor1434_Asystole: Texas A&M University (TAMU) 1.5-hr Human Induced Pluripotent Stem Cell (iPSC)-derived Cardiomyocytes Calcium (Ca+2) Flux Assay for Cardiotoxicity: Asystole (quiescence of beating) (AID 2284328; active = hit-call score of the fitted dose curve at least 0.9, where 1 is the maximum)
Outline: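 Donor 1434 iPSC-cardiomyocytes exposed 90 min at 37C, 5% CO2, to 0.2, 1, 10 and 100 uM in 0.5% DMSO. Ca2+ dye fluorescence gave average peak frequency; POD is EC95, a 95% beat-rate drop versus controls.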

Measured: AC50

O=C(O)c1cc(N=Nc2ccc(S(=O)(=O)Nc3ccccn3)cc2)ccc1O
inactive: [1] | [2] | [3] | [4] | [5] | [6]
active: SRD5A2 (gene 6716) 58.5 µM | SERPINA7 (gene 6906) 15.9 µM

CC(C)c1cccc(C(C)C)c1N1C(=O)c2ccc(O)cc2C1=O
active: [7] 10.7 µM and 50 µM | [8] 11.7 µM | [9] 5.98 µM and 22.1 µM | [10] 85 µM and 7.58 µM | [11] 80.2 µM

C[C@](N)(Cc1ccc(O)c(O)c1)C(=O)O
inactive: [3] | [4] | [5] | [6] | [12]

O=P(OC(CCl)CCl)(OC(CCl)CCl)OC(CCl)CCl
active: SERPINA7 (gene 6906) 3.27 µM
inactive: [13] | [14] | [15] | [10] | [11] | [16] | [17]

Oc1ccc2c(c1)-c1ccccc1C2
active: SERPINA7 (gene 6906) 19.4 µM

O=C1CCC(N2C(=O)c3ccccc3C2=O)C(=O)N1 (stereo not drawn)
inactive: [18] | [3] | [4] | [6]
active: [5] 1.44 µM

CCOC(=O)c1ccc(C2CCC(NC[C@H](O)COc3ccc(O)c(NS(C)(=O)=O)c3)CC2)cc1 (stereo partly drawn)
active: [1] 62.7 µM | [2] 50 µM | SRD5A2 (gene 6716) 79.2 µM

Nc1ccc(Nc2ccccc2)cc1
active: [1] 28.3 µM | [2] 31.5 µM | SERPINA7 (gene 6906) 50 µM

Nc1nc2ncc(CNc3ccc(C(=O)N[C@@H](CCC(=O)O)C(=O)O)cc3)nc2c(=O)[nH]1
inactive: [4] | [5] | [6] | [12]

CC[C@H](C)C(=O)O[C@H]1C[C@@H](C)C=C2C=C[C@H](C)[C@H](CC[C@@H]3C[C@@H](O)CC(=O)O3)[C@H]21
active: [3] 37.6 µM | [4] 2.83 µM | [5] 7.97 µM | [6] 41.7 µM | [12] 62.1 µM

CC[C@H]1OC(=O)[C@H](C)[C@@H](O[C@H]2C[C@@](C)(OC)[C@@H](O)[C@H](C)O2)[C@H](C)[C@@H](O[C@@H]2O[C@H](C)C[C@H](N(C)C)[C@H]2O)[C@](C)(O)C[C@@H](C)C(=O)[C@H](C)[C@@H](O)[C@]1(C)O
inactive: [13] | [1] | [2] | SRD5A2 (gene 6716) | [16] | [17]

CN(C)c1ccc(N=NS(=O)(=O)O)cc1
active: SRD5A2 (gene 6716) 64.2 µM
inactive: [1] | [2]

O=C(OC[C@H]1O[C@@H](OC(=O)c2cc(O)c(O)c(OC(=O)c3cc(O)c(O)c(O)c3)c2)[C@H](OC(=O)c2cc(O)c(O)c(OC(=O)c3cc(O)c(O)c(O)c3)c2)[C@@H](OC(=O)c2cc(O)c(O)c(OC(=O)c3cc(O)c(O)c(O)c3)c2)[C@@H]1OC(=O)c1cc(O)c(O)c(OC(=O)c2cc(O)c(O)c(O)c2)c1)c1cc(O)c(O)c(OC(=O)c2cc(O)c(O)c(O)c2)c1
inactive: [1] | [2] | SRD5A2 (gene 6716)

CCC(C)(C)C(=O)O[C@H]1C[C@@H](C)C=C2C=C[C@H](C)[C@H](CC[C@@H]3C[C@@H](O)CC(=O)O3)[C@H]21
inactive: [1] | [2] | SRD5A2 (gene 6716)

Cn1c(=O)c2c(ncn2C)n(C)c1=O
active: [12] 33.8 µM
inactive: [4] | [5] | [6]

CCCCCCc1ccc(O)cc1O
inactive: [18]

NC(=O)NO
inactive: [18] | [3] | [5] | [6]
active: [4] 64.7 µM

O=C(O)c1cccc(Oc2ccccc2)c1
active: SERPINA7 (gene 6906) 19.2 µM
